Counter-ions that a name gives are not always drawn. ± gives the standard deviation of the averaged measurements.
How the values were obtained:
Assay in all cases: growth (OD600 after 10 h); higher = more growth (less inhibition)
[1] = system: E. coli TESEC Alr+ wild-type control; conditions: compound 0.1 mM; raw OD600 reference: median of DMSO wells 0.241, cell-free background 0.041
Method: (§1)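 TESEC Mtb Alr E. coli, or the Alr+ wild-type control, in 384-well plates with Prestwick library compounds at 0.1 mM and 1% DMSO, across arabinose induction levels of 1E3 to 1E7 nM. Growth is read as OD600 after 10 h at 37 °C in triplicate biological replicates.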

E. coli TESEC Mtb Alr [2] = conditions: compound 0.1 mM
Method: as §1

E. coli TESEC Mtb Asd = conditions: compound 0.1 mM
Method: (§2)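 TESEC E. coli strains in which the native enzyme is deleted and replaced by arabinose-inducible Mtb Asd, DapB, CysH or TrpD, each grown in its selective medium. Strains were screened against the Prestwick library at 0.1 mM and 1% DMSO in 384-well format at low and high arabinose induction. Growth is read as OD600 after 10 h in triplicate.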

E. coli TESEC Mtb DapB = conditions: compound 0.1 mM
Method: as §2

E. coli TESEC Mtb Alr [3] = conditions: compound 0.1 mM; remark: listed apart in the source
Method: (§3)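 TESEC Mtb Alr E. coli (ΔaraC ΔtolC ΔentC Δalr ΔdadX, arabinose-inducible Mtb Alr) or the Alr+ wild-type control strain, grown in defined M9-fructose medium without D-alanine in 96-well plates with Prestwick library compounds at 0.1 mM and 1% DMSO. Low Alr induction is 0.1 µM arabinose and high induction is 10 mM arabinose.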

[4] = system: E. coli TESEC Alr+ wild-type control; conditions: compound 0.1 mM; raw OD600 reference: median of DMSO wells 0.49, cell-free background 0.052
Method: as §3

[5] = arabinose 1000 nM, raw OD600 reference: median of DMSO wells 0.294, cell-free background 0.041
[6] = arabinose 10000 nM, raw OD600 reference: median of DMSO wells 0.264, cell-free background 0.041
[7] = arabinose 100000 nM, raw OD600 reference: median of DMSO wells 0.201, cell-free background 0.041
[8] = arabinose 1000000 nM, raw OD600 reference: median of DMSO wells 0.193, cell-free background 0.041
[9] = arabinose 10000000 nM, raw OD600 reference: median of DMSO wells 0.146, cell-free background 0.041
[10] = arabinose induction (level): High, raw OD600 reference: median of DMSO wells 0.331, cell-free background 0.041
[11] = arabinose induction (level): Low, raw OD600 reference: median of DMSO wells 0.417, cell-free background 0.041
[12] = arabinose induction (level): High, raw OD600 reference: median of DMSO wells […], cell-free background 0.041
[13] = arabinose induction (level): Low, raw OD600 reference: median of DMSO wells 0.227, cell-free background 0.041
[14] = arabinose 100 nM, raw OD600 reference: median of DMSO wells 0.413, cell-free background 0.052
[15] = arabinose 10000000 nM, raw OD600 reference: median of DMSO wells […], cell-free background 0.052

Row | Compound | growth [1] | growth (E. coli TESEC Mtb Alr [2]; [5]) | growth (E. coli TESEC Mtb Alr [2]; [6]) | growth (E. coli TESEC Mtb Alr [2]; [7]) | growth (E. coli TESEC Mtb Alr [2]; [8]) | growth (E. coli TESEC Mtb Alr [2]; [9]) | growth (E. coli TESEC Mtb Asd; [10]) | growth (E. coli TESEC Mtb Asd; [11]) | growth (E. coli TESEC Mtb DapB; [12]) | growth (E. coli TESEC Mtb DapB; [13]) | growth (E. coli TESEC Mtb Alr [3]; [14]) | growth (E. coli TESEC Mtb Alr [3]; [15]) | growth [4]
1 | C[C@]12CCC(=O)C(O)=C1CC[C@@H]1[C@@H]2CC[C@]2(C)C(=O)CC[C@@H]12 [Formestane] | 0.115 ± 0.0066 | 0.182 ± 0.011 | 0.228 ± 0.014 | 0.1 ± 0.0018 | 0.0848 ± 0.0012 | 0.1103 ± 0.00057 | 0.13 ± 0.017 | 0.25 ± 0.052 | 0.156 ± 0.01 | 0.159 ± 0.0083 | 0.373 ± 0.025 | 0.133 ± 0.017 | 
2 | COc1cc2c(c(OC)c1OC)-c1ccc(OC)c(=O)cc1[C@@H](NC(C)=O)CC2 [Colchicine] | 0.226 ± 0.0076 | 0.262 ± 0.034 | 0.267 ± 0.0042 | 0.204 ± 0.025 | 0.185 ± 0.0039 | 0.144 ± 0.0049 | 0.276 ± 0.063 | 0.355 ± 0.1 | 0.204 ± 0.018 | 0.228 ± 0.035 | 0.423 ± 0.038 | 0.322 ± 0.0069 | 
3 | C[C@@H]1C[C@@H]([C@H](O)CC2CC(=O)NC(=O)C2)C(=O)[C@@H](C)C1 [Cycloheximide] | 0.25 ± 0.014 | 0.314 ± 0.018 | 0.268 ± 0.006 | 0.195 ± 0.009 | 0.186 ± 0.011 | 0.157 ± 0.0081 | 0.469 ± 0.0092 | 0.443 ± 0.042 | 0.231 ± 0.031 | 0.258 ± 0.027 | 0.394 ± 0.033 | 0.33 ± 0.013 | 
4 | NC(=O)C[S+]([O-])C(c1ccccc1)c1ccccc1 (stereo unspecified) [Modafinil] | 0.246 ± 0.0057 | 0.295 ± 0.0039 | 0.255 ± 0.015 | 0.246 ± 0.021 | 0.192 ± 0.0097 | 0.148 ± 0.0039 | 0.348 ± 0.097 | 0.434 ± 0.039 | 0.191 ± 0.013 | 0.199 ± 0.017 | 0.406 ± 0.0054 | 0.346 ± 0.021 | 
5 | CC1C=CC=CCCC=CC=CC=CC=CC(OC2OC(C)C(O)C(N)C2O)CC2OC(O)(CC(O)C(O)CCC(O)CC(O)CC(O)CC(=O)OC(C)C(C)C1O)CC(O)C2C(=O)O (stereo unspecified) [Nystatine] | 0.297 ± 0.0097 | 0.307 ± 0.025 | 0.2338 ± 0.0013 | 0.345 ± 0.014 | 0.1538 ± 0.0011 | 0.188 ± 0.0066 | 0.23 ± 0.021 | 0.256 ± 0.023 | 0.295 ± 0.013 | 0.269 ± 0.051 | 0.431 ± 0.0073 | 0.345 ± 0.016 | 
6 | S=C(NC1CCCCC1)N1CCC(c2cnc[nH]2)CC1 [Thioperamide maleate] | 0.218 ± 0.0074 | 0.286 ± 0.015 | 0.257 ± 0.013 | 0.17 ± 0.016 | 0.15 ± 0.0049 | 0.131 ± 0.0035 | 0.273 ± 0.013 | 0.495 ± 0.039 |  |  | 0.402 ± 0.016 | 0.299 ± 0.029 | 0.561 ± 0.066
